Read-out in experiment [1]: Interferon-gamma inducible Protein 10 (IP10), CXCL10 (gene 3627)
The experiment is described as follows: BSK_hDFCGF_IP10: BioMAP Diversity Plus: hDFCGF Assay for Interferon-gamma inducible Protein 10 (IP10) Biomarker Activity (AID 2283053). The following applies: primary human foreskin fibroblasts; actives raise or lower the signal. In a few lines:
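Human foreskin fibroblast primary cells (hDFCGF system) were dosed with chemical and assayed at 24 h; IP-10 measured by ELISA. Activity fitted bidirectionally relative to DMSO negative control as baseline.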

Read-out in experiment [2]: Urokinase-type plasminogen activator receptor (uPAR), PLAUR (gene 5329)
Briefly: BSK_CASM3C_uPAR: BioMAP Diversity Plus: CASM3C Assay for Urokinase-type plasminogen activator receptor (uPAR) Biomarker Activity (AID 2283054).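 Further: cell-surface uPAR protein level quantified by ELISA.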 The following applies: primary human coronary artery smooth muscle cells; actives raise or lower the signal.

Read-out in experiment [3]: Vascular cell adhesion molecule 1 (VCAM1), VCAM1 (gene 7412)
The experiment is described as follows: BSK_CASM3C_VCAM1: BioMAP Diversity Plus: CASM3C Assay for Vascular cell adhesion molecule 1 (VCAM1) Biomarker Activity (AID 2283055).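 Further: VCAM-1 protein level quantified by ELISA on the cells.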 The following applies: primary human coronary artery smooth muscle cells; actives raise or lower the signal.

Read-out in experiment [4]: Epidermal growth factor receptor (EGFR), EGFR (gene 1956)
Briefly: BSK_hDFCGF_EGFR: BioMAP Diversity Plus: hDFCGF Assay for Epidermal growth factor receptor (EGFR) Biomarker Activity (AID 2283057). The following applies: primary human foreskin fibroblasts; actives raise or lower the signal. In a few lines: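 Primary human foreskin fibroblasts were exposed to compound for 24 h, after which cell-surface EGFR was quantified by ELISA. Activity was fitted bidirectionally against the DMSO negative control as baseline.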

Read-out in experiment [5]: Interleukin-8 (IL8), CXCL8 (gene 3576)
The experiment is described as follows: BSK_hDFCGF_IL8: BioMAP Diversity Plus: hDFCGF Assay for Interleukin-8 (IL8) Biomarker Activity (AID 2283058). The conditions noted are these: primary human foreskin fibroblasts; actives raise or lower the signal. In a few lines:
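ELISA read-out of IL-8 from primary human foreskin fibroblast cultures taken 24 h after dosing; values are bidirectional fits relative to DMSO vehicle.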

A short description of experiment [6]: BSK_hDFCGF_Proliferation: Cell Proliferation Assessment in the BioMAP Diversity Plus: hDFCGF Assay (AID 2283059).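 Further: curves fitted for both rise and fall of signal versus DMSO baseline.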 The following applies: primary human foreskin fibroblasts. In a few lines: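 This proliferation readout used SRB total-protein staining of human foreskin fibroblasts […], normalized to DMSO with bidirectional curve fitting.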
Read-out in experiment [7]: Macrophage colony-stimulating factor (MCSF), CSF1 (gene 1435)
Briefly: BSK_hDFCGF_MCSF: BioMAP Diversity Plus: hDFCGF Assay for Macrophage colony-stimulating factor (MCSF) Biomarker Activity (AID 2283060). The conditions noted are these: primary human foreskin fibroblasts; actives raise or lower the signal. An outline of the steps:
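ELISA read-out of M-CSF in human dermal foreskin fibroblast cultures, 24 h after chemical dosing; gain or loss of signal fitted bidirectionally relative to DMSO baseline.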

Experiment [8] is described as follows: BSK_hDFCGF_SRB: Viability Assessment in the BioMAP Diversity Plus: hDFCGF Assay (AID 2283061).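 Further: cells exposed to compound for 24 h before the read.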 The following applies: primary human foreskin fibroblasts. An outline of the steps:
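Primary human foreskin fibroblasts; 24 h post-dose; fixed 10% TCA, stained 0.1% SRB, A560 read; total protein as overt cytotoxicity measure; curves fit bidirectionally vs DMSO control.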

Read-out in experiment [9]: TIMP metallopeptidase inhibitor 1 (TIMP1), TIMP1 (gene 7076)
Briefly: BSK_hDFCGF_TIMP1: BioMAP Diversity Plus: hDFCGF Assay for TIMP metallopeptidase inhibitor 1 (TIMP1) Biomarker Activity (AID 2283062). The conditions noted are these: primary human foreskin fibroblasts; actives raise or lower the signal. An outline of the steps: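 ELISA readout of TIMP-1 from human dermal foreskin fibroblast cultures 24 h post-dosing. Curves were fitted in both directions against DMSO baseline, with SRB total-protein staining in parallel cultures as a cytotoxicity check.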

Read-out in experiment [10]: Monokine induced gamma interferon (MIG), CXCL9 (gene 4283)
Briefly: BSK_hDFCGF_MIG: BioMAP Diversity Plus: hDFCGF Assay for Monokine induced gamma interferon (MIG) Biomarker Activity (AID 2283063). The conditions noted are these: primary human foreskin fibroblasts; actives raise or lower the signal. An outline of the steps:
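Fibroblasts (human foreskin, primary) dosed, 24 h, MIG by ELISA; fit bidirectional vs DMSO.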

Read-out in experiment [11]: Matrix Metallopeptidase 1 (MMP1), MMP1 (gene 4312)
The experiment is described as follows: BSK_hDFCGF_MMP1: BioMAP Diversity Plus: hDFCGF Assay for Matrix Metallopeptidase 1 (MMP1) Biomarker Activity (AID 2283064). The conditions noted are these: primary human foreskin fibroblasts; actives raise or lower the signal. An outline of the steps:
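Primary human foreskin fibroblasts exposed to chemicals for 24 h; MMP1 measured by ELISA. Cytotoxicity tracked by SRB staining in parallel cultures; bidirectional fit relative to DMSO.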

Read-out in experiment [12]: Vascular cell adhesion molecule 1 (VCAM1), VCAM1 (gene 7412)
The experiment is described as follows: BSK_hDFCGF_VCAM1: BioMAP Diversity Plus: hDFCGF Assay for Vascular cell adhesion molecule 1 (VCAM1) Biomarker Activity (AID 2283065).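 On AC50: VCAM-1 protein level quantified by ELISA after 24 h chemical exposure.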 The conditions noted are these: primary human foreskin fibroblasts; actives raise or lower the signal. In a few lines:
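ELISA read-out of VCAM-1 on human skin fibroblasts, 24 h post-dose; gain or loss of signal fitted bidirectionally against DMSO baseline.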

Read-out in experiment [13]: Plasminogen activator inhibitor-1 (PAI1), SERPINE1 (gene 5054)
The experiment is described as follows: BSK_hDFCGF_PAI1: BioMAP Diversity Plus: hDFCGF Assay for Plasminogen activator inhibitor-1 (PAI1) Biomarker Activity (AID 2283066). The conditions noted are these: primary human foreskin fibroblasts; actives raise or lower the signal. In a few lines:
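Human foreskin fibroblasts in the hDFCGF system were dosed with compound for 24 h; PAI-1 was quantified by ELISA. Bidirectional curve fitting used DMSO as negative control and baseline.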

Read-out in experiment [14]: Intercellular Adhesion Molecule 1 (ICAM1), ICAM1 (gene 3383)
The experiment is described as follows: BSK_KF3CT_ICAM1: BioMAP Diversity Plus: KF3CT Assay for Intercellular Adhesion Molecule 1 (ICAM1) Biomarker Activity (AID 2283067). The following applies: primary human keratinocytes with fibroblasts; actives raise or lower the signal. An outline of the steps: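 ELISA readout of ICAM-1; KF3CT human skin co-culture (keratinocytes + foreskin fibroblasts), 24 h post-dose; gain/loss fit vs DMSO baseline.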

Read-out in experiment [15]: Interferon-gamma inducible Protein 10 (IP10), CXCL10 (gene 3627)
Briefly: BSK_KF3CT_IP10: BioMAP Diversity Plus: KF3CT Assay for Interferon-gamma inducible Protein 10 (IP10) Biomarker Activity (AID 2283068). The conditions noted are these: primary human keratinocytes with fibroblasts; actives raise or lower the signal. In a few lines: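 Signal is secreted/surface IP-10 by ELISA in a human primary skin co-culture of keratinocytes and foreskin fibroblasts, taken 24 h post-dosing; DMSO served as negative control.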

A short description of experiment [16]: BSK_KF3CT_SRB: Viability Assessment in the BioMAP Diversity Plus: KF3CT Assay (AID 2283069).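 Further: total protein by sulforhodamine B staining as a cytotoxicity measure; read 24 h after compound addition.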 The following applies: primary human keratinocytes with fibroblasts. In a few lines:
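Human keratinocyte and foreskin fibroblast co-culture exposed to chemical for 24 h. Total protein measured in parallel cultures by 0.1% sulforhodamine B staining after 10% TCA fixation, read at 560 nm; bidirectional fit relative to DMSO.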

Read-out in experiment [17]: Interleukin-1 alpha (IL1a), IL1A (gene 3552)
The experiment is described as follows: BSK_KF3CT_IL1a: BioMAP Diversity Plus: KF3CT Assay for Interleukin-1 alpha (IL1a) Biomarker Activity (AID 2283070). The conditions noted are these: primary human keratinocytes with fibroblasts; actives raise or lower the signal. In a few lines: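 Primary human keratinocyte plus foreskin fibroblast co-culture, dosed and measured at 24 h in 96-well plates. IL-1a level quantified by ELISA; bidirectional fit relative to DMSO.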

Read-out in experiment [18]: TIMP metallopeptidase inhibitor 2 (TIMP2), TIMP2 (gene 7077)
The experiment is described as follows: BSK_KF3CT_TIMP2: BioMAP Diversity Plus: KF3CT Assay for TIMP metallopeptidase inhibitor 2 (TIMP2) Biomarker Activity (AID 2283071). The conditions noted are these: primary human keratinocytes with fibroblasts; actives raise or lower the signal. An outline of the steps: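 Human primary keratinocyte/foreskin fibroblast co-culture dosed with chemical and sampled at 24 h. TIMP-2 levels quantified by ELISA; bidirectional fitting against DMSO negative control as baseline.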

Read-out in experiment [19]: Transforming growth factor beta 1 (TGFb1), TGFB1 (gene 7040)
The experiment is described as follows: BSK_KF3CT_TGFb1: BioMAP Diversity Plus: KF3CT Assay for Transforming growth factor beta 1 (TGFb1) Biomarker Activity (AID 2283072). The following applies: primary human keratinocytes with fibroblasts; actives raise or lower the signal. In a few lines:
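Human keratinocyte plus foreskin fibroblast primary co-culture, dosed with chemical for 24 h. TGF-b1 quantified by ELISA. Activity fitted bidirectionally against DMSO negative control as baseline.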

Read-out in experiment [20]: Collagen III, COL3A1 (gene 1281)
The experiment is described as follows: BSK_hDFCGF_CollagenIII: BioMAP Diversity Plus: hDFCGF Assay for Collagen III Biomarker Activity (AID 2283056). The following applies: primary human foreskin fibroblasts; actives raise or lower the signal. In a few lines: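 hDFCGF primary human dermal fibroblasts; 24 h chemical exposure; collagen III by ELISA; bidirectional curve fit vs DMSO baseline (gain or loss of signal).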

Data on six compounds can be found in PubChem BioAssay (EPA / NIEHS).

Molecules are shown by their SMILES. Several values for one entry are separate records, joined by “and”; a condition that tells them apart may be missing. Identical values can stand only once. Activity calls are given as the source filed them. How the source made its calls: active means hit-call score of the fitted dose curve at least 0.9, where 1 is the maximum; inactive means score below 0.9.

The AC50 is the concentration at which the activity in the assay is half-maximal.

Take `CNC[C@H](O)c1cccc(O)c1`: the result in experiment [1], in experiment [2], in [3], in experiment [4], in experiment [5] and in experiment [6] was inactive. The result in [7], in experiment [8], in experiment [9], in experiment [10], in experiment [11] and in experiment [12] was inactive. Further, the outcome in experiment [13], in experiment [14], in experiment [15], in experiment [16], in experiment [17] and in [18] was inactive. The outcome in experiment [19] was inactive.
Consider `OC1OC[C@@H](O)[C@H](O)[C@H]1O` (some centres undefined), for which the result in [1], in [2], in [3], in [20], in [4] and in experiment [5] was inactive. The outcome in [6], in [7], in [8], in experiment [9], in experiment [10] and in experiment [11] was inactive. Besides, the result in experiment [12], in experiment [13], in experiment [14], in [15], in experiment [16] and in [17] was inactive. Further, in experiment [18], the result was inactive.
Turning to `C=CCOC(=O)CCC1CCCCC1`, the outcome in experiment [1], in experiment [2], in experiment [3], in [4], in [5] and in [7] was inactive. For the same compound, the result in experiment [8], in [9], in [10], in experiment [11], in experiment [12] and in experiment [13] was inactive. Besides, the outcome in experiment [14], in experiment [15], in [16], in experiment [17] and in experiment [18] was inactive. For the same compound, the AC50 in experiment [6] is 30.8 µM (active) and 37.8 µM (active).
Regarding `CC(C)(COC(=O)c1ccccc1)COC(=O)c1ccccc1`, the outcome in [1], in experiment [2], in experiment [3], in experiment [4], in experiment [5] and in experiment [10] was inactive. Besides, the outcome in experiment [11], in experiment [14], in experiment [15], in experiment [16], in [17] and in [18] was inactive. For the same compound, in [19], the result was inactive. The AC50 was 16.7 µM (active) in [20]; 32.1 µM (active) in experiment [6]; 20 µM (active) in [7]; 31.5 µM (active) in experiment [8]; 34.3 µM (active) in [9]; 16.1 µM (active) in experiment [12]. The AC50 in experiment [13] is 32.9 µM (active).
As for `O=[N+]([O-])c1cc(C(F)(F)F)ccc1Cl`, the outcome in experiment [1], in experiment [2], in experiment [3], in experiment [20], in experiment [4] and in experiment [5] was inactive. For the same compound, the result in [7], in experiment [8], in experiment [9], in [10], in [11] and in [12] was inactive. Moreover, the result in [13], in [14], in [15], in [16], in experiment [17] and in experiment [18] was inactive. In addition, in [19], the result was inactive. For the same compound, the AC50 in experiment [6] was 0.0171 µM (active).
Take `CC(=O)OCCC(C)CC(C)(C)C` (centres undefined): the result in experiment [1], in [2], in experiment [3], in experiment [4], in [5] and in experiment [6] was inactive. The outcome in experiment [7], in [8], in [9], in experiment [10], in experiment [11] and in experiment [12] was inactive. Besides, the outcome in [13], in experiment [14], in experiment [15], in experiment [16], in experiment [17] and in experiment [18] was inactive.
